In PubChem BioAssay AID376 (PDSP, 2006):
Out of some 2,000 compounds screened, about 250 (12%) were called active. The full list was thinned out, with actives kept by preference. Values without a mark were called inactive. No stated cut-off is given here; in the data, active means hERG blockade below about -20% or above about 20%; inactive means in between.

molecular target: Voltage-gated inwardly rectifying potassium channel KCNH2 (Homo sapiens) (UniProt Q12809); experiment: KCNH2 potassium channel function modulators, cell-based (AID 376); settings: hERG-expressing cells, channel activity single-concentration screen; concentration not given here;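 further: 0% = buffer alone and 100% = reference blocker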
Sequence (Q12809 whole entry, looked up): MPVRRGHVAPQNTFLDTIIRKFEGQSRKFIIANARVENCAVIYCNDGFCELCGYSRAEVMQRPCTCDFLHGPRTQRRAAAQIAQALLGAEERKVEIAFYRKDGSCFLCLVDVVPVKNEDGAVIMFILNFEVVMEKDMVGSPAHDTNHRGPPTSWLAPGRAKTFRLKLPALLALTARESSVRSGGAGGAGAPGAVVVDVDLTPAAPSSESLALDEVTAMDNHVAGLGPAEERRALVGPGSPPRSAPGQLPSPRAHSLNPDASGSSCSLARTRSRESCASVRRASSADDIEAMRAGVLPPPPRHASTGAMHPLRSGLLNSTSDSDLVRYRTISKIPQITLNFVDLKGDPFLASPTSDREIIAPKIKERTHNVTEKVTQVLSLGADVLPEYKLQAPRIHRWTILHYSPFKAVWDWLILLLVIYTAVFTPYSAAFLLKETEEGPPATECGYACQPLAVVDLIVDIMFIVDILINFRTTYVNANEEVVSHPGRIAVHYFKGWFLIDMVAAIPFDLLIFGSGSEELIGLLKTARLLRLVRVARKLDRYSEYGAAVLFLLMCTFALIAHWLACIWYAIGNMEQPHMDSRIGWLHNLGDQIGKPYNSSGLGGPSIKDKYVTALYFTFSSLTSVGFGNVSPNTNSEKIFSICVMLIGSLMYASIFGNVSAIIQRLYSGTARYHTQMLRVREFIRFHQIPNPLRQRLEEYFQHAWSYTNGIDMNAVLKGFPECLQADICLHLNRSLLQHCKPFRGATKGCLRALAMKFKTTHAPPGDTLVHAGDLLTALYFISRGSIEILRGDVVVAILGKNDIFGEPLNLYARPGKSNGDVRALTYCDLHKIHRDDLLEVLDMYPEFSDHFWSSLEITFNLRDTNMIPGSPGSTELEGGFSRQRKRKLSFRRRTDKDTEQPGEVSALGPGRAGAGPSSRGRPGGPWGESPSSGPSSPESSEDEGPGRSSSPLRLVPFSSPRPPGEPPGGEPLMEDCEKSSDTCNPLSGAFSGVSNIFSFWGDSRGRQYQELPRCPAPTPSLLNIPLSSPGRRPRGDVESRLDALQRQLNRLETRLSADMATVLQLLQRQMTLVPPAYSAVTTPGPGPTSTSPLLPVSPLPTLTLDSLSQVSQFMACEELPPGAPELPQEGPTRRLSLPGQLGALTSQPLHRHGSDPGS

Structure (SMILES) | hERG blockade
O.O.[NH-]C1(C(=O)O)CCCC1.[NH-]C1(C(=O)O)CCCC1.[Ni+2] | 1.76%
CN1CC(C(=O)NC2(C)OC3(O)C4CCCN4C(=O)C(Cc4ccccc4)N3C2=O)C=C2c3cccc4[nH]cc(c34)CC21 (configuration not stated) | 6.97%
O=C(O)CC1OCC=C2CN3CCC45C6=CC(=O)C(=O)C([N+](=O)[O-])=C6NC4C1C2CC35 (configuration not stated) | 13.9%
OC(CN1CC1)C(O)CN1CC1 (configuration not stated) | 3.04%
Nc1nc(N)c(N=Nc2ccc([As](=O)(O)O)cc2)c(=O)[nH]1 | 13.9%
O=P(O)(O)c1ccccc1 (tested in a mixture with another compound) | -2.7%
C[n+]1c(C=Cc2ccc(O)c3ncccc23)[se]c2ccccc21 | 24% (active)
CCC1=C(CC2NCCc3cc(OC)c(OC)cc32)CC2c3ccccc3CCN2C1 (configuration not stated) | 46% (active)
CC1(C)CC(=N[N-]C(N)=[SH+])CC(C)(C)N1.CC1(C)CC(=N[N-]C(N)=[SH+])CC(C)(C)N1.[Ni] | -0.871%
NCC(O)CSP(=O)(O)O (configuration not stated) | -13.3%
CC12CN(CC[N+](C)(C)C)CC1(C)C1CCC2O1 (configuration not stated) | -0.461%
CCC1(O)C(=O)OCc2c1cc1n(c2=O)Cc2cc3c(NC(=O)CN)cccc3nc2-1 (configuration not stated) | 7.93%
NC(CP(=O)(O)O)C(=O)O (configuration not stated) | 0.269%
CN(C)CCC(C#N)(c1ccccc1)c1ccccc1 | 6.53%
O=P(O)(O)CCP(=O)(O)O | -9.16%
c1ccc2c(c1)Sc1ccccc1N2CC1CN2CCC1CC2 (configuration not stated) | 69.3% (active)
O=[As](O)(O)c1ccc(Cc2ccc([As](=O)(O)O)cc2)cc1 | -1.48%
CC(C)c1ccc(C(O)(C(=O)O)c2ccc(C(C)C)cc2)cc1 | 7.38%
NNc1c(C(N)=O)c2c(N)ncnc2n1C1OC(CO)C(O)C1O (configuration not stated) | 6.28%
CC(=O)OC1CC2(C)C(=CC1C1SCCS1)CCC1C2CCC2(C)C(OC(C)=O)CCC12 (configuration not stated) | 4.12%
Nc1ccccc1O.O.O=C(O)C1[O][Sb][O]C1C(=O)O (configuration not stated) | 16.3%

Structure (SMILES) | hERG blockade
Nc1cc[c]([Hg])cc1.Nc1nc2c(ncn2C2OC(CO)C(O)C2O)c(=[SH+])[nH]1 (configuration not stated) | 2%
CC(=O)OC1CCC2(C)C(CCC3C2CC(=O)C2(C)C3CC(N3CC3)C2C(C)=O)C1 (configuration not stated) | 2.23%
CC(CN(C)C)C(C#N)(c1ccccc1)c1ccccc1 (configuration not stated) | 3.3%
Nc1nc(N)c(N=Nc2ccc([As](=O)(O)O)c(O)c2)c(N)n1 | -5.01%
CC(C)=CC1C(C(=O)OCc2cc3c(cc2Cl)OCO3)C1(C)C (configuration not stated) | 1.35%
O=C(O)CNCP(=O)(O)O | -1.2%
COc1cc2c(cc1OC)C13CC[N+]4(C)CC5=CCOC6CC(=O)N2C1C6C5CC34O (configuration not stated) | 0.126%
NNc1nncn1N | -1.06%
CCC1CN2CCc3cc(OC)c(OC)cc3C2CC1CC1NCCc2c1[nH]c1ccc(O)cc21 (configuration not stated) | 35.8% (active)
NC(Cc1c[nH]c2cc([N+](=O)[O-])ccc12)C(=O)O (configuration not stated) | -0.372%
N#CS.N=C=S.N=C=S.[Cu+2].[NH2-].[NH2-].[NH2-].[NH2-].c1ccc2ncccc2c1 | 6.79%
c1cncc(CNCCN2CCNCC2)c1 | -8.8%
NC(Cc1cc(Br)c(O)c(Br)c1)C(=O)O (configuration not stated) | 9.07%
Cc1ccc(OP(=O)(Oc2ccc(C)cc2)N2C=Cc3ccccc3C2C#N)cc1 (configuration not stated) | 0.907%
COc1cccc2c1C(=O)c1c(O)c3c(c(O)c1C2=O)CC(O)(C(C)=NO)CC3OC1CC(N)C(O)C(C)O1 (configuration not stated) | 36.3% (active)
NC1(P(=O)(O)O)CCCCC1 | -4.89%
O=P(O)(OP(=O)(O)c1ccccc1)c1ccccc1 (tested in a mixture with another compound) | -3.18%
COC(=O)C1c2cc3c(c(O)c2C(O)CC1(C)O)C(=O)c1c(O)cc2c(c1C3=O)OC1OC2(C)C(O)C(N(C)C)C1O (configuration not stated) | 18.4%
NC(CCP(=O)(O)O)C(=O)O (configuration not stated) | 5.51%
CC1OC(OC2CC(O)C3(CO)C4C(O)CC5(C)C(C6=CC(=O)OC6)CCC5(O)C4CCC3(O)C2)C(O)C(O)C1O (configuration not stated) | 2.43%
c1ccc(C[N+]23CN4CN(CN(C4)C2)C3)cc1 | -14.9%

Structure (SMILES) | hERG blockade
COc1ccc(CC2C(=O)NC(C)C(=O)N(C)C3C(=O)N(C)C(Cc4ccc(O)c(c4)Oc4ccc(cc4)C3O)C(=O)NC(C)C(=O)NC(C)C(=O)N2C)cc1 (configuration not stated) | 6.31%
O=C(O)C(Cc1cnc[nH]1)N1C(=O)c2ccccc2C1=O (configuration not stated) | 14.2%
Cc1cc[c]([Sb]2[O]C(CO)C(C(O)C(O)C(=O)O)[O]2)cc1 (configuration not stated) | -4.77%
O=c1[nH]cnc2[nH]cc(CN3CCCCC3)c12 | 1.35%
COc1cc2ccccc2c2cc([N+](=O)[O-])oc12 | 15.9%
COC(=O)c1c(C)ccc2c(O)c3c(cc12)C(=O)c1c2c(cc(O)c1C3=O)C1(C)OC(C)(O2)C(O)C(N(C)C)C1O (configuration not stated) | 18.8%
O=C(CCN1CC2CCC(CC2)C1)c1cccs1 | 29.2% (active)
Nc1nc2c(ncn2C2OC(CO)C(O)C2O)c(=[SH+])[nH]1.O=[N+]([O-])c1ccc(O)[c]([Hg])c1 (configuration not stated) | 5.92%
CC(c1ccccc1)N1CCN(C(C)c2ccccc2)CC1 (configuration not stated) | 2.64%
CCC1(CCSC(=N)N)C(=O)NC(=O)NC1=O | -24.7% (active)
CC1=NN(c2ccc(S(=O)(=O)O)cc2C)C(=[OH+])C1N=Nc1cc(S(=O)(=O)[O-])ccc1C(=O)O.[Cr].[OH-] (configuration not stated) | -5.52%
CC(=O)OC1=CC2=CCC3C4CCC(=O)C4(C)CC(=O)C3(S)C2(C)CC1 (configuration not stated) | -3.78%
CSc1ccc2c(c1)c(CCN)c(C)n2Cc1ccccc1Cl | 102% (active)
Nc1nnnn1CCO | -1.1%
NC(Cc1ccccc1)P(=O)(O)O (configuration not stated) | 1.7%
COc1cc2c(cc1OC)C13CCN4CC5=CCOC(CC(=O)O)C(C5CC41)C3N2 (configuration not stated) | 2.07%
CC1=NN(c2ccccc2)C(=O)C1N=Nc1ccc([As](=O)(O)O)c(O)c1 (configuration not stated) | 32.9% (active)
O=C(Nc1cc[c]([Sb](=[O])([OH])[OH])cc1)c1ccccc1 | 5.03%
CCc1ccc(CCN2CCCCC2)nc1 | -0.853%
O=C(O)C1[O][Sb][O]C(C(=O)O)C1O (configuration not stated) | -9.98%
ClCC[N+]12CC[N+](CCCl)(CC1)C2 (tested in a mixture with another compound) | 11.5%

Structure (SMILES) | hERG blockade
COc1cc2c(cc1O)CC1c3c(cc(O)c(OC)c3-2)CCN1C (configuration not stated) | 4.49%
CC(C)CCC1(CCN)C(=O)NC(=O)NC1=O | -21.5% (active)
CC12CCC(CN(CCC[N+](C)(C)C)C1)C2(C)C (configuration not stated) | 4.55%
CN(C)CCCNc1c2c(nc3ccc(Cl)cc13)CCCC2 | 65.9% (active)
Cc1ccc(S(=O)ON2CCC(C(=O)O)(c3ccccc3)CC2)cc1 (configuration not stated) | 4.76%
O=S(=O)(O)C(=Cc1ccccc1)c1ccccc1 (tested in a mixture with another compound) | -5.32%
O=[As](O)(O)c1ccc2nc3cc([As](=O)(O)O)ccc3nc2c1 | 6.6%
CC(O)CN(CCN(CC(C)O)CC(C)O)CC(C)O.O=[N+]([O-])[O-].[Cu+2] (configuration not stated) | 13.4%
NCCCN1CCN(c2ccccc2)CC1 | -0.441%
COc1cc2c3cc1Oc1c(O)c(OC)cc4c1C(Cc1ccc(cc1)Oc1cc(ccc1O)CC3N(C)CC2)N(C)CC4 (configuration not stated) | 38.6% (active)
CCOC(=O)C1C(O)CC2c3ccccc3-c3ccccc3C21 (configuration not stated) | -9.9%
O=C(O)C1C2c3ccccc3C(c3ccccc32)C1C(=O)NCC1CC1 (configuration not stated) | -8.3%
COc1cc(O)c2c(O)c3c(c4c2c1C1(C4)C(C)=CCCC1(C)C)C(O)C1(O)CC(=O)C(C(N)=O)=C(O)C1(O)C3=O (configuration not stated) | 24.7% (active)
CCCOC(=O)C1C2CCC(O2)C1C(=O)O (configuration not stated) | 8.66%
Cc1ccc(O)cc1 (tested in a mixture with another compound) | -3.08%
O=C(O)CC1NCc2cc3ccccc3nc21 (configuration not stated) | -11.4%
CC1(C)CCC(C)(C)c2c1ccc(O)c2Cc1c(O)ccc2c1C(C)(C)CCC2(C)C | -7.52%
CS(=O)(=O)OC1CN2CCC1CC2 (configuration not stated) | -24.5% (active)
CC1=C2C(=O)C3C(CC=C4CC(O)CCC43C)C2CCC12OC1CC(C)CNC1C2C (configuration not stated) | 18.8%
